Assay results taken from the supplement of paper PMC7156485.
Several values for one entry are separate records, joined by “and”; a condition that tells them apart may be missing. Equal entries are not always repeated. ± gives the standard deviation of the averaged measurements.

system: TDF; assay: cell number relative to DMSO (% of DMSO); higher = more cells (less growth inhibition / toxicity); settings: concentration: 10 µM; 24 h
How it was run: (§1)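 H1.0 nuclear intensity or cell number is expressed as percent of the plate control, with the median of replicates taken. HCC1569 and TDF cells were treated with compounds at 10 µM for 24 h at 37 °C, in triplicate, then fixed and immunostained for H1.0 with DAPI as a nuclear stain. HCC1569 values were smoothed to correct for positional effects.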
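Wherever H1.0 immunofluorescence intensity relative to DMSO is given: TDF is a line of transformed human dermal fibroblasts of mesenchymal origin.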
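Wherever cell number relative to DMSO is given: TDF denotes transformed human dermal fibroblasts of mesenchymal origin.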

| Structure (SMILES) | cell number |
| --- | --- |
| O=C1NC(=O)C(c2c[nH]c3ccccc23)=C1c1c[nH]c2ccccc12 [Bisindolylmaleimide IV] | 119 |
| O=C1c2ccccc2-c2nc3nnnn3nc21 [PDK1/Akt/Flt Dual Pathway Inhibitor] | 3.4 |
| CCN(CC)CCNC(=O)c1c(C)[nH]c(C=C2C(=O)Nc3ccc(Cl)cc32)c1C | 1.9 |
| Cc1cc(Nc2ccc(NC(=O)c3ccc(Nc4ccnc5ccccc45)cc3)cc2)nc(N)n1 | 0.96 |
| C[n+]1cc2c3c(ccc2c2ccc4cc5c(cc4c21)OCO5)OCO3.[Cl-] [Sanguinarine chloride] | 0.53 |
| COS(=O)(=O)[O-].C[n+]1c2ccccc2nc2ccccc21 [5-methylphenazin-5-ium methyl sulfate] | 4.9 |
| C=CC(=O)N1C/C(=C\c2ccc([N+](=O)[O-])cc2)C(=O)/C(=C/c2ccc([N+](=O)[O-])cc2)C1 [1-acryloyl-3,5-bis((E)-4-nitrobenzylidene)piperidin-4-one] | 0.39 |
| Clc1ccc(N/N=C(\c2ccccc2)c2ccccn2)nc1 | 1.54 |
| Cc1ccccc1N(C)C(=O)c1ccc(S(=O)c2nccs2)c([N+](=O)[O-])c1 (configuration not stated) | 4.15 |
| NC(=O)Nc1cc(-c2cccc(F)c2)sc1C(=O)NC1CCCNC1 (configuration not stated) | 1.8 |
| CC(=O)C1(O)Cc2c(O)c3c(c(O)c2C(OC2CC(N)C(O)C(C)O2)C1)C(=O)c1ccccc1C3=O (configuration not stated) [Idarubicin] | 5.14 ± 3 |
| CCCCCC(O)C=CC=CCCCCCCCCCC(=O)O (configuration not stated) | 90.3 |
| Cl.NC1C=CC=C(C(=O)O)C1 (configuration not stated) [Gabaculine hydrochloride] | 108 |
| Cc1[nH]nc2ccc(-c3cncc(OCC(N)Cc4ccccc4)c3)cc12 (configuration not stated) | 2.19 |
| O=C(NC1=CNNC1=C1N=c2ccc(CN3CCOCC3)cc2=N1)NC1CC1 | 2.95 |
| c1cc(-c2cnn3cc(-c4ccc(N5CCNCC5)cc4)cnc23)c2cccnc2c1 | 0.96 |
| CCN(CC)CCCC(C)Nc1c2ccc(Cl)cc2nc2ccc(OC)cc12.Cl.Cl (configuration not stated) [Quinacrine dihydrochloride] | 4.99 |
| COc1ccc(CNC(=O)Nc2ncc([N+](=O)[O-])s2)cc1 [GSK-3b Inhibitor VIII] | 106 |
| S=C([S-])N1CCCC1.[NH4+] [Ammonium pyrrolidinedithiocarbamate] | 1.9 |
| NC(CCC(=O)NC(CS)C(=O)NCC(=O)O)C(=O)O (configuration not stated) [Glutathione] | 96.1 |
| CCCCCC=CCC=CCC=CCC=CCCCCCC(=O)O [Adrenic acid (22:4 n-6)] | 107 |
| Nc1ncnc2c1nc(N)n2[C@@H]1O[C@H](CO)[C@@H](O)[C@H]1O | 2.02 |
| CCN(CC)CCCC(C)Nc1cc(/C=C/c2ccccc2Cl)nc2cc(Cl)ccc12 (configuration not stated) | 1.01 |
| O=C(c1ccc(Nc2nccc(-c3cc4ccccc4s3)n2)cc1)N1CCC(N2CCCC2)CC1 | 3.45 |
| O=S(=O)(NCc1cccc2ccccc12)c1cc(Cl)c(Oc2cccc(N3CCNCC3)c2)s1 | 0.28 |
| Cc1ccc([N+](=O)[O-])cc1S(=O)(=O)N(C)N=Cc1cnc2ccc(Br)cn12.Cl.O.O [PI 3-Ka Inhibitor VIII] | 4.97 |
| CC1(C)CC=C(c2ccccc2)c2cc(/C=C/c3ccc(C(=O)O)cc3)ccc21 | 91.6 |

system: TDF; assay: H1.0 immunofluorescence intensity relative to DMSO (% of DMSO); higher = stronger H1.0 induction, active = 120 or more; settings: concentration: 10 µM; 24 h
How it was run: as §1

| Structure (SMILES) | H1.0 immunofluorescence intensity |
| --- | --- |
| O=C1NC(=O)C(c2c[nH]c3ccccc23)=C1c1c[nH]c2ccccc12 [Bisindolylmaleimide IV] | 94.7 (inactive) |
| COc1ccc(CCN(C)CCCC(C#N)(c2ccc(OC)c(OC)c2)C(C)C)cc1OC.Cl (racemic) | 99.2 (inactive) |
| C[C@H](C(=O)O)c1cccc(C(=O)c2ccccc2)c1 [(S)-(+)-Ketoprofen] | 99 (inactive) |
| CC1(C)C(C(=O)O)N2C(=O)CC2S1(=O)=O (configuration not stated) [Sulbactam] | 95.9 (inactive) |
| CC(C(=O)O)c1cccc(C(=O)c2ccccc2)c1 (configuration not stated) [Ketoprofen] | 88.8 (inactive) |
| N#Cc1ccc2c(c1)CCN(CCC1CCC(NC(=O)c3ccnc4ccccc34)CC1)C2 (configuration not stated) | 90.6 (inactive) |
| CCCCCCCCCCCCCCCCCCOCC(COP(=O)([O-])OCC[N+](C)(C)C)OC (configuration not stated) | 225 (active) and 85.1 (inactive) |
| COc1ccc(CCN(C)CCCC(C#N)(c2ccc(OC)c(OC)c2)C(C)C)cc1OC (configuration not stated) [Verapamil] | 90.6 (inactive) |
| CCCCCC(O)C=CC=CCCCCCCCCCC(=O)O (configuration not stated) | 95.7 (inactive) |
| Cl.NC1C=CC=C(C(=O)O)C1 (configuration not stated) [Gabaculine hydrochloride] | 102 (inactive) |
| Cc1c(C(=O)NN2CCCCC2)nn(-c2ccc(Cl)cc2Cl)c1-c1ccc(I)cc1 | 92 (inactive) |
| CCC(C)(C)C(=O)OC1CC(C)C=C2C=CC(C)C(CCC3CC(O)CC(=O)O3)C21 (configuration not stated) [Simvastatin] | 120 (inactive) |
| COc1ccc(CNC(=O)Nc2ncc([N+](=O)[O-])s2)cc1 [GSK-3b Inhibitor VIII] | 96.6 (inactive) |
| CN(C)CCCN1c2ccccc2Sc2ccc(C(F)(F)F)cc21.Cl [Triflupromazine hydrochloride] | 110 (inactive) |
| CCOC(=O)N1CCC(=C2c3ccc(Cl)cc3CCc3cccnc32)CC1 [Loratadine] | 98.3 (inactive) |
| NC(CCC(=O)NC(CS)C(=O)NCC(=O)O)C(=O)O (configuration not stated) [Glutathione] | 91 (inactive) |
| CCCCCC=CCC=CCC=CCC=CCCCCCC(=O)O [Adrenic acid (22:4 n-6)] | 108 (inactive) |
| COc1ccc(Cn2cc(C(=O)O)c(=O)c3ccccc32)cc1 | 98.8 (inactive) |
| CC1(C)CC=C(c2ccccc2)c2cc(/C=C/c3ccc(C(=O)O)cc3)ccc21 | 101 (inactive) |
| O=C(O)C1=CC(O)C(O)C(O)C1 (configuration not stated) [Shikimic acid] | 97.5 (inactive) |
